This passage reports Potency results from PubChem BioAssay (NCATS).

Inconclusive results are not listed. Where a call stands in place of a potency, no number is given. The source made the active and inactive calls. Calls follow the shape of the full dose curve.
Potency is read from the fitted curve at half-maximal effect.

For this assay, the target named is Nucleoprotein (Lymphocytic choriomeningitis virus (strain Armstrong)) (UniProt P09992). Put plainly: qHTS for Inhibitors of the Functional Ribonucleoprotein Complex (vRNP) of Lymphocytic Choriomeningitis Arenaviruses (LCMV): LCMV Primary Screen - GLuc reporter signal (AID 1347086). Also: nearly all actives have a fitted effect of over 70% in size. The following applies: LCMV minigenome vRNP cell assay, Gaussia luciferase reporter; series mostly up to 57.5 µM.
Nucleoprotein (Lymphocytic choriomeningitis virus (strain Armstrong)), sequence (P09992 whole entry, looked up): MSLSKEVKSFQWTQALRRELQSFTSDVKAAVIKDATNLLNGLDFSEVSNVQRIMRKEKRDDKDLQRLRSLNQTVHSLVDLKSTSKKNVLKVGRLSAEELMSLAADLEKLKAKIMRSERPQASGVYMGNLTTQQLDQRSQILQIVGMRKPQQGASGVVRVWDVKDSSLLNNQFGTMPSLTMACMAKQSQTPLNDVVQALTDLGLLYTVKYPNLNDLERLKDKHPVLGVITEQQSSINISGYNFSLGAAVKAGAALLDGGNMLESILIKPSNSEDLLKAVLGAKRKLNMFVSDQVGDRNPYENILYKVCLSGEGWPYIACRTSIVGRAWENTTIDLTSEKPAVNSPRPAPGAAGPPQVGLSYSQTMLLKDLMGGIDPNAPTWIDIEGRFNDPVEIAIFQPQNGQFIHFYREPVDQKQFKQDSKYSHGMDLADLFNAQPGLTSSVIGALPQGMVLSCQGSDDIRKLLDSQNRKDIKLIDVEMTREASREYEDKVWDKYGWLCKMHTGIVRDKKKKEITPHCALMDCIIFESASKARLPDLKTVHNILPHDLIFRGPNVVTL
As for `COc1ccc(C(=O)OC2CC3CC[C@H](C2)N3C(C)=O)cc1OC` (stereo not given in full), the Potency entry was “inactive”.

As to `C=C1CC[C@H](O)C/C1=C/C=C1\CCC[C@]2(C)[C@@H]([C@H](C)CCC(O)C(C)(C)O)CC[C@@H]12` (stereo not given in full), the Potency entry was “inactive”.

With `CC(C)CN(C[C@H](O)[C@H](Cc1ccccc1)NC(=O)O[C@H]1CCOC1)S(=O)(=O)c1ccc(N)cc1`, the Potency result is “inactive”.

In the case of `O=C1NC2C(=CC(O)C(O)C2O)c2cc3c(c(O)c21)OCO3` (stereo not given), the Potency entry was “inactive”.

Turning to `CC(C)(O[C@@H]1O[C@H](CO)[C@@H](O)[C@H](O)[C@H]1O)[C@H]1Cc2cc3ccc(=O)oc3cc2O1`, the Potency result was “inactive”.

For the compound `COc1cc2oc(=O)ccc2cc1O`, the Potency result was “inactive”.

As for `CCN(CC)CCNC(=O)c1ccc(NS(C)(=O)=O)cc1`, the Potency entry was “inactive”.

With `O=c1c(O[C@@H]2OC([C@H](O)CO)[C@H](O)[C@H]2O)c(-c2ccc(O)c(O)c2)oc2cc(O)cc(O)c12` (stereo not given in full), the Potency entry is “inactive”.

Consider `CCOC(=O)c1ccccc1`, for which the Potency entry was “inactive”.

Take `CCCC(=O)C(C)=O`: the Potency result was “inactive”.

In the case of `CO[C@H]1C[C@H](O[C@H]2[C@H](C)O[C@@H](O[C@@H]3/C(C)=C/C[C@@H]4C[C@@H](C[C@]5(C=C[C@H](C)[C@@H](C6CCCCC6)O5)O4)OC(=O)[C@@H]4C=C(C)[C@@H](O)[C@H]5OC/C(=C\C=C\[C@@H]3C)[C@]54O)C[C@@H]2OC)O[C@@H](C)[C@@H]1O`, the Potency entry was “inactive”.

On to `CNCCO`, for which the Potency entry was “inactive”.

Take `CC(C)CCC[C@@H](C)[C@@H]1CC[C@H]2C3=CC=C4CC(O)CC[C@]4(C)[C@H]3CC[C@@]21C` (stereo not given in full): the Potency entry was “inactive”.

For the compound `CCOC(=O)c1c(C)nc(C)c(C(=O)OCC)c1-c1ccccc1`, the Potency entry is “inactive”.

In the case of `ON=Cc1ccnc2ccccc12`, the Potency entry was “inactive”.

On to `C[C@@H]1CC[C@@]23COC(=O)C2=CCC[C@@H]3[C@@]1(C)CC/C(=C/CO)CO`, for which the Potency result is “inactive”.

`C=C1CCC2[C@](C)(CO)C(O)CC[C@]2(C)C1CC=C1C(=O)OCC1O` (stereo not given in full): the Potency result was “inactive”.

Regarding `COC(=O)CC(C)CCC=C(C)C` (stereo not given), the Potency result is “inactive”.

Turning to `NC(=O)c1ncn([C@@H]2O[C@H](CO)[C@@H](O)[C@@H]2O)c1N`, the Potency result was “inactive”.

As for `COc1ccc([C@@H](OC)[C@@]2(Cc3ccc(O)cc3)N=C(N)N(C)C2=O)cc1`, the Potency result was “inactive”.

With `CCCCCCOC(=O)CCC`, the Potency entry is “inactive”.

On to `CCOC(=O)[C@H](CCc1ccccc1)N[C@@H](C)C(=O)N1[C@@H](C(=O)O)C[C@H]2CCC[C@@H]21`, for which the Potency entry was “inactive”.

In the case of `C[C@H]1CC[C@@H]2[C@@H](C)[C@H]3C(C[C@H]4C5CC[C@H]6C[C@@H](O)CC[C@]6(C)C5CC[C@]34C)N2C1` (stereo not given in full), the Potency entry is “inactive”.

On to `COc1cc(C(=O)OC2CC3CCC2(C)C3(C)C)ccc1OC(C)=O` (stereo not given), for which the Potency result was “inactive”.

Consider `CC(=O)OCC1=C(C(=O)O)N2C(=O)[C@@H](NC(=O)Cc3ccccc3)[C@H]2SC1`, for which the Potency entry is “inactive”.

For `Cn1cnc2c(ncn2[C@@H]2O[C@H](CO)[C@@H](O)[C@H]2O)c1=N`, the Potency result is “inactive”.

Turning to `COC(=O)Cc1ccccc1`, the Potency result is “inactive”.

Consider `O=C(CCc1ccc(O)cc1)c1c(O)cc(O)cc1O[C@@H]1O[C@H](CO)[C@H](O)[C@H](O)[C@H]1O`, for which the Potency result was “inactive”.

On to `COc1c(C)c2c(c(O)c1CC=C(C)CCC(=O)OCCN1CCOCC1)C(=O)OC2`, for which the Potency was 6.11 µM (active).

Consider `COc1c(-c2ccc(O)cc2)oc2cc(O)cc(O)c2c1=O`, for which the Potency result is “inactive”.

For `CC(=O)O[C@H]1CC[C@@]2(C)[C@H](C1)C(=O)C[C@H]1[C@@H]3CC[C@@H]4[C@@H](CN5C[C@@H](C)CC[C@H]5[C@@]4(C)O)[C@@H]3C[C@@H]12`, the Potency result is “inactive”.

Turning to `COc1ccc(-c2coc3cc(O[C@@H]4O[C@H](CO)[C@@H](O)[C@H](O)[C@H]4O)c(OC)cc3c2=O)cc1`, the Potency result was “inactive”.

With `Oc1cc(O)cc(-c2cc3ccc(O)cc3o2)c1`, the Potency result was “inactive”.

`C/C=C(\C)C(=O)O[C@H](c1cc2ccc(=O)oc2cc1OC)[C@@H](O)C(C)(C)O`: the Potency result was “inactive”.

Turning to `C/C(=C\CNc1ncnc2c1ncn2[C@@H]1O[C@H](CO)[C@@H](O)[C@H]1O)CO`, the Potency entry is “inactive”.

As for `CCC1(CC)C(=O)NC(=O)N(c2ccccc2)C1=O`, the Potency entry was “inactive”.

Turning to `O=c1cc(-c2ccc(O)cc2)oc2cc(OC3OC(CO)C(O)C(O)C3O)c(C3OC(CO)C(O)C(O)C3O)c(O)c12` (stereo not given), the Potency entry is “inactive”.

Consider `O=C(CCCO)CCCCCCCCC[C@H]1N[C@H](CO)[C@@H](O)[C@@H]1O`, for which the Potency result is “inactive”.

Consider `C/C=C(/C)C(=O)O[C@@H]1[C@H](OC(=O)C=C(C)C)c2c(ccc3ccc(=O)oc23)OC1(C)C`, for which the Potency result was “inactive”.

Regarding `OC(CC(O)c1ccccc1)c1ccccc1` (stereo not given), the Potency entry is “inactive”.
